High-throughput results: PubChem BioAssay, The Scripps Research Institute Molecular Screening Center
Sampled rows, rich in hits. Any-hit rate of the full collection: about 2.3%.
M1 ag – human M1 muscarinic receptor agonists, primary screen, Fluo-8 calcium fluorescence, CHO-K1 cells, HTS; CHO-K1 hM1, agonist mode; 0% DMSO, 100% acetylcholine EC100; Muscarinic acetylcholine receptor M1 (Homo sapiens), P11229; AID 588814, 2011; 0.33% of 360,000 active; activation, % at 3 µM;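 active = activation above the run's mean compound activation plus 3 SD, cut at about 16% in these data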;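 note: peak over basal fluorescence ratio within a 140 s kinetic read after compound addition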
Target sequence (P11229 whole entry, looked up): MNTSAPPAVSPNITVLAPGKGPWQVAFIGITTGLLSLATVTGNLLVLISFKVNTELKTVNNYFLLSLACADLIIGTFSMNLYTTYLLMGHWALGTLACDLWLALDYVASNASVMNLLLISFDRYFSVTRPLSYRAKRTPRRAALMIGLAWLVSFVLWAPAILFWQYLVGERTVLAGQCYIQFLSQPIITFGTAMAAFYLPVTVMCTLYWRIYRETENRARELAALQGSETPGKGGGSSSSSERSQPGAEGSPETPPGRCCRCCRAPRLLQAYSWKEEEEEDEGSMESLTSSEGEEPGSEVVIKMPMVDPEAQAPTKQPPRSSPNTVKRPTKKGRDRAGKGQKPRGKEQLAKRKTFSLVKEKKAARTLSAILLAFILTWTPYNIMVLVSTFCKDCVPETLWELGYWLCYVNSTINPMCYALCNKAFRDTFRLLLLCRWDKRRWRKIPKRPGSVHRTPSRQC
CHO-K1 Ca PAM – nonselective calcium activators in parental CHO-K1 cells, primary screen, counter-screen for M1 PAM project, cell-based, Fluo-8 calcium fluorescence, full deck, 1536-well; ATP EC20; 0% at ATP EC20, 100% at ATP max; activation, % at 3 µM; 0.02% of 360,000 active; AID 602247, 2012;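 active = activation above the run cutoff, the mean activation of all test compounds plus 3 SD, cut at about 40% in these data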;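 note: peak over basal fluorescence ratio in a 140 s read after ATP addition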
CHO-K1 Ca ag – counter-screen for M1 agonists: effect in parental CHO-K1 cells | Fluo-8 calcium fluorescence; scaled to maximal ATP response, vehicle zero | activation, % at 3 µM | 0.48% of 360,000 active | AID 602248, 2012; in the data active = activation above about 15%;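 note: untransfected CHO-K1 host cells lacking M1 receptor as counterscreen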
M1 PAM – human M1 muscarinic receptor positive allosteric modulators, primary screen, CHO-K1 cells, Fluo-8 calcium fluorescence, 1536-well; AID 588819, 2011; 0.088% of 360,000 active; activation, % at 3 µM; Muscarinic acetylcholine receptor M1 (Homo sapiens), P11229; CHO-K1 hM1, ACh EC20; 0% = ACh EC20, 100% = maximal ACh; in the data active = activation above about 19%, passing the limit was not always enough
CHRM1 antagonist – human M1 muscarinic receptor antagonists, primary screen, CHO-K1 cells, Fluo-8 calcium fluorescence, 1536-well. Muscarinic acetylcholine receptor M1 (Homo sapiens), P11229. AID 588852, 2011. inhibition, % at 3 µM. CHO-K1 hM1, ACh EC80 antagonist. 1.3% of 360,000 active;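 active = percent inhibition above its own plate's cutoff, namely the mean of that plate's compound wells plus 3 SD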;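 note: peak over basal fluorescence ratio during 140 s after agonist addition; 0% = ACh EC80 plus DMSO and 100% = DMSO alone without agonist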
CHO-K1 Ca antag – counter-screen for M1 antagonists: effect in parental CHO-K1 cells | ATP-induced calcium, Fluo-8 fluorescence | inhibition, % at 3 µM | 0.6% of 360,000 active | AID 602250;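 active = inhibition above a per-plate cutoff, the plate's mean sample inhibition plus 3 SD, cut at about 24% in these data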;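 note: 0% = DMSO plus EC80 ATP and 100% = DMSO alone without ATP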
* marks the source's active call; other numbers are inactive results; · = no result shown.

SMILES | M1 ag | CHO-K1 Ca PAM | CHO-K1 Ca ag | M1 PAM | CHRM1 antagonist | CHO-K1 Ca antag
Cc1ccc(NC(=O)CSc2nn(-c3ccccc3)c(=S)s2)cc1S(=O)(=O)N(C)C | -1 | -5 | 13 | -12 | 25* | 29*
CCCn1nc(C(=O)NCC2COc3ccccc3O2)c2ccccc2c1=O (stereo not given) | -6 | -4 | 1 | -4 | -1 | -13
CC(=O)c1sc(N/N=C\c2cccc(Br)c2)nc1C | -11 | 17 | 17* | 2 | -5 | 6
Cc1ccc(/C=C/C(=O)NCCCN2CCN(CCCNC(=O)/C=C/c3ccc(C)cc3)CC2)cc1 | -8 | 15 | 0 | 6 | -10 | -11
Oc1ccc(C[C@H]2CN([C@@H](Cc3ccc(O)cc3)CN3CCC[C@@H]3CN3C(=S)NC[C@@H]3Cc3ccccc3)C(=S)N2CCc2ccccc2)cc1 | -1 | 0 | 0 | 4 | 11 | 34*
O=C(NCC1CCCO1)c1ccc(F)c2ccccc12 (stereo not given) | -2 | 19 | 0 | 13 | -19 | -2
CCOc1ccccc1NC(=O)COC(=O)CC(NC(N)=O)c1ccc(Cl)cc1 (stereo not given) | 0 | 9 | 1 | 5 | -11 | -9
CC(=O)NC(=S)Nc1ccc(NC(=S)NC(=O)c2cccs2)cc1 | -1 | 12 | 1 | 3 | -4 | -5
CCOC(=O)C1=CCN(S(=O)(=O)c2ccc(Br)cc2)C1c1cccc(C)c1 (stereo not given) | 3 | 3 | 0 | 13 | -6 | 18
COc1ccccc1C(=O)N1[C@@H](C(C)C)COc2cc(Br)ccc2S1(=O)=O | -8 | 13 | 0 | -10 | 7 | 1
COc1ccccc1CCNC(=O)c1cc(-c2ccccn2)nc2ccccc12 | -4 | -6 | 2 | -11 | 32* | 15
COc1ccc(NC(=S)N(CCCN2CCC(C)CC2)Cc2cccs2)cc1 | -6 | 9 | 1 | 1 | 0 | -19
CCC(=O)c1cn([C@@H](CCC(OC)OC)CC(=O)OC(C)(C)C)cc1CC | -5 | 21 | -1 | 2 | 4 | -21
C[C@@]12C(=O)Nc3ccc(F)cc3C(=O)N1[C@H]1c3cc(Cl)ccc3OC[C@@H]1[C@@H]2c1ccccc1 | -5 | 22 | 1 | -16 | 21 | -23
Cc1ccc2sc(N(CCCN(C)C)C(=O)c3ccc(Br)s3)nc2c1C | 9 | 15 | 5 | -10 | 26 | -4
CN(Cc1ccon1)C(=O)C1CCC(=O)N(CCc2ccc(Cl)cc2)C1 (stereo not given) | -2 | 20 | 2 | 3 | -7 | -17
O=C(NNC(=O)c1ccc(S(=O)(=O)N2CCCC2)cc1)c1ccc(Br)cc1 | -6 | -3 | 2 | 5 | -10 | -1
CC1=C(C(=O)N(C)C)CC(CC(=O)NCCCCc2ccccc2)C(=O)N1Cc1ccccc1 (stereo not given) | 35* | 13 | 0 | -1 | -15 | -4
Cc1cc[n+](CC(=O)c2cc3ccccc3oc2=O)cc1 | -8 | 17 | 0 | -23 | 59* | -3
CC1(c2nnnn2Cc2ccccc2)CCC(=O)N1CCc1c[nH]c2ccccc12 (stereo not given) | · | 18 | 10 | · | · | -6
OC1COC(O)C(O)C1O (stereo not given) | 0 | -10 | 0 | -1 | -9 | 12
CCc1nc2ccc(C(=O)Nc3ccc(OC)c(OC)c3)cn2c1N(CCC(C)C)CCN(C)C | 18* | 11 | 0 | -3 | -5 | -8
CN1CCN(CCCNC(=O)c2cc3c(=O)n(C)c4ccccc4c3s2)CC1 | -8 | -7 | 0 | -14 | 20 | 29*
Cc1nnc(NC(=O)c2ccco2)s1 | 1 | -13 | 0 | 9 | -8 | 26*
O=C(NCC1CCCO1)C1CCN(C2CCN(C(=O)CC3CCCC3)CC2)CC1 (stereo not given) | -13 | -19 | 0 | 6 | 9 | 27*
O=Cc1c[nH]c2ccc(NC(=O)OCc3ccccc3)cc12 | 2 | -28 | -1 | 10 | 2 | 29*
